# High-throughput results deposited in PubChem BioAssay by Center for Chemical Genomics, University of Michigan.
# This is a sample that favours compounds with a hit; in the whole collection about 0.86% have one here.
# CDC25B-CDK2 inh = primary biochemical HTRF screen for blockers of M-phase inducer phosphatase 2 binding to CDK2/cyclin A; z-score (concentration not given with the values); AID 1259370, 2018; 94,000 compounds, 0.72% hits; HTRF CDC25B-CDK2/CyclinA binding, anti-His/anti-Flag; stronger effect = higher value; in the data active means z-score above about 3.2
# HIV TAR-Tat = TAR RNA-Tat peptide displacers, HIV-1, primary screen, biochemical, FRET, FAM/TAMRA-labeled Tat; HIV-1 TAR RNA, Tat peptide displacement FRET; stronger effect = higher value; 100,000 compounds, 0.6% hits; z-score (concentration not given with the values); active means z-score of 3 or more in at least 2 runs
# * = called active by the depositor; / = not tested or not shown.
SMILES,CDC25B-CDK2 inh,HIV TAR-Tat
CCOc1ccc(N2C(=O)c3cccnc3C2Nc2cccc(Br)c2)cc1 (stereo unspecified),/,0.52
Cc1ccc(C(=O)c2cnc3cc4c(cc3c2N2CCC(C(N)=O)CC2)OCCO4)cc1C,-1.6,5.5
CC(=O)N1CCc2cc(S(=O)(=O)NC(CC(C)C)C(=O)N3CC(C)CC(C)C3)ccc21 (stereo unspecified),-2.1,-0.66
COc1ccc(S(=O)(=O)N2CCCC2c2ccco2)cc1Cl (stereo unspecified),-1.4,0.83
CCN1CCN(C(=O)COCc2cc(-c3cccs3)on2)CC1,/,0.07
CCCN1C(=O)C2(/C(=C(/O)c3ccc(OCC)cc3)C(=O)C(=O)N2CCN(C)C)c2ccccc21 (stereo unspecified),-1,-0.06
O=C(c1cccs1)N1CCN(CCOc2ccccc2)CC1,4.3,/
O=C(Nc1ccccc1)Nn1cnnc1,-0.44,/
O=C1C[C@@H](c2ccc(O)cc2)Oc2cc(O)cc(O)c21,/,2.9
CN(C)CCNc1cc(N2CCCCC2)c2noc3c2c1C(=O)c1ccccc1-3,6.2*,17*
CN(c1c(-c2ccccc2)c(=O)c1=O)C1CCCCC1,/,0.68
O=C(Nc1ccc2c(c1)nc1n2CCN(C2CCCCC2)C1)c1ccco1,7.1*,31*
O=c1c2ccccc2n2c(-c3ccc(Cl)cc3)nnc2n1Cc1ccccc1,-1,0.29
COc1ccc(C2CC(=O)N3CN(C4CCCC4)CSC3=C2C#N)cc1 (stereo unspecified),5.5*,0.43
O=C(CSc1ccc2nnc(-c3ccc(F)cc3)n2n1)NCc1ccc(F)cc1,-11,/
Cc1cc(O)c2c(c1)Cc1cccc(O)c1C2=O,/,7.7*
CCc1nnc(NC(=O)Nc2ccc(OC)cc2)s1,-2.5,/
Cc1ccc(-c2cc(C(=O)O)c3c(-c4ccccc4)[nH]nc3n2)cc1,/,0.86
CN(C)c1cc(NCCN2CCCCC2)c2c3c(onc13)-c1ccccc1C2=O,2.6,0.47
CCOc1ccc(NC(=O)N2CCn3cccc3C2C(C)C)cc1 (stereo unspecified),/,-0.06
Cn1nnnc1SCCCNCc1ccc(-c2ccc(F)cc2)o1,-0.28,0.23
CCOC(=O)C1CCN(C(=O)CCc2nnc3ccc(N4CCN(C)CC4)nn23)CC1,/,1.6
CSc1nccc(-c2ccsc2)n1,-1.1,/
CCOc1ccc(C2CC(=O)N3CN(CCO)CSC3=C2C#N)cc1 (stereo unspecified),0.17,1.3
CCOC(=O)C1CCCN(c2c(S(=O)(=O)c3ccccc3)cnc3ccccc23)C1 (stereo unspecified),0.59,0.26
SMILES,CDC25B-CDK2 inh,HIV TAR-Tat
Cc1cc(-c2ccccc2)c2c(n1)sc1c(O)cc(=O)[nH]c12,-1.6,-1.1
O=c1nc2c(-c3ccc(F)cc3Cl)n[nH]n2c2ccccc12,-0.93,2.3
O=C1CC(=O)Nc2cc(S(=O)(=O)Nc3ccc4c(c3)OCO4)ccc2N1,/,18*
CCOC(=O)c1cnc2ccc(OCC)cc2c1NCC(C)O (stereo unspecified),2.7,1.8
COc1cccc([C@@H]2Nc3ccc(C(=O)O)cc3[C@@H]3C=CC[C@@H]32)c1,2,14*
CCN(CC)CCNc1cc(N2CCCC2)c2noc3c2c1C(=O)c1ccccc1-3,-0.38,-1
CCc1nnc2c(NCCC(C)C)nc3ccccc3n12,/,-0.86
O=C1CC(c2cccs2)Cc2nc(NCCSc3ccc(Cl)cc3)ncc21 (stereo unspecified),21*,0.17
CCSc1sccc1C1C(C#N)=C(N)N(c2cccnc2)C2=C1C(=O)CC(c1ccccc1)C2 (stereo unspecified),15,-3.2
CC(=O)Oc1ccc(C2Nc3ccc(C(=O)O)cc3C3C=CCC32)c(OC(C)=O)c1 (stereo unspecified),5.1*,/
N#CC1=C2SCN(C3CCCCC3)CN2C(=O)CC1c1ccc(Cl)cc1 (stereo unspecified),0.07,-2.2
O=[N+]([O-])c1cccc(-c2noc(C(F)(F)F)n2)c1,-0.63,/
COCCOC(=O)c1c(C)oc2ccc(OC(=O)c3ccc(OC)c(OC)c3)cc12,-0.86,-0.43
CN(CCO)CCNc1cc(N2CCOCC2)c2noc3c2c1C(=O)c1ccccc1-3,-1.6,-5.5
CC1=C(Cl)C(=O)OC1(C)CN(C)C (stereo unspecified),-2.2,/
Cn1c(=O)c2c(nc3n2CCN3CCO)n(C)c1=O,0.4,/
O=S(=O)(NC1CCCCC1Nc1ccc(F)cc1)c1ccccc1 (stereo unspecified),8.6*,2.9
O=C(O[C@@H]1Cc2c(O)cc(O)cc2O[C@@H]1c1ccc(O)c(O)c1)c1cc(O)c(O)c(O)c1,/,29*
CCn1c2ccccc2c2cc(CN3CCN(Cc4cccc([N+](=O)[O-])c4)CC3)ccc21,2.7,/
O=C1c2ccccc2-c2onc3c(N4CCCCC4)cc(NCCN4CCOCC4)c1c23,1.9,6.4*
CCOc1c(NC2CCCCC2)c(=O)c1=O,/,1.9
Cc1ccc(C)c(S(=O)(=O)Nc2ccc3oc(C)c(C(=O)O)c3c2)c1,0.27,14*
c1coc(-c2nc3ccccc3nc2-c2ccco2)c1,-0.23,/
CCSc1ncc2c(=O)n(CC(=O)N3CCc4ccccc43)cnc2n1,/,9.7*
Cc1cc2oc(C(=O)Nc3sc4c(c3C(=O)NCc3ccco3)CCC4)cc(=O)c2cc1C,6.6*,12*
SMILES,CDC25B-CDK2 inh,HIV TAR-Tat
O=C(NCC1CCCO1)C1CCN(C(=O)c2ccc(-n3ccc4ccccc43)s2)CC1 (stereo unspecified),/,0.45
CCCCCn1c(=O)c2c(nc3n2CCN3c2ccc(C)cc2)n(C)c1=O,/,5.2*
CCOC(=O)c1c(C)oc2ncnc(Nc3cc(CO)ccc3C)c12,-0.28,0.07
CCOc1ccc(C2CC(=O)N3CN(c4ccc(CCO)cc4)CSC3=C2C#N)cc1 (stereo unspecified),7.2*,-1.6
Cc1ccc(C)n1-c1ccc(SCC(=O)O)cc1,0.36,27*
Oc1ccc(Cc2ccc(O)c3ncccc23)c2cccnc12,-3.8,1.9
O=C(NCc1ccc2c(c1)OCO2)c1ccc2nc(-c3ccco3)c(-c3ccco3)nc2c1,/,60*
N#CC1=C2SCN(C3CCCCC3)CN2C(=O)CC1c1ccc(Br)cc1 (stereo unspecified),-1.1,-1.1
COc1ccccc1Nc1nc(-c2c(C)nc3ccccn23)cs1,-1.8,2.5
ON(Cc1ccccc1)Cc1ccccc1,-1.3,/
CC(NC(=O)CN1C(=O)CCSc2ccccc21)C12CC3CC(CC(C3)C1)C2 (stereo unspecified),-1.4,/
FC(F)(F)C(=C(NC(=S)n1cnc2ccccc21)C(F)(F)C(F)(F)F)C(F)(F)F,-3.2,/
CCCCOC(=O)Nc1ccc(N(CC)CC)cc1,-7.4,0.87
COc1cc2ncc(S(=O)(=O)c3ccccc3)c(N3CCC(C)CC3)c2cc1OC,1.6,1
O[C@H]1C=C2CCN3Cc4cc5c(cc4C(C23)[C@@H]1O)OCO5 (stereo partly specified),/,20*
COc1ccc(C2CC(=O)N3CN(C(C)c4ccccc4)CSC3=C2C#N)cc1 (stereo unspecified),5.3*,-1.9
O=C([C@@H](c1ccccc1)N1Cc2ccccc2C1=O)N1CCCC1,1.8,-0.12
CCOc1c(Cl)cc(CNc2ncn[nH]2)cc1OC,-0.46,-0.89
CCc1nnc(NC(=O)c2cc(=O)n3c(nc4ccccc43)s2)s1,/,3.8*
CCOc1cc(C2C(C(=O)OC(C)C)=C(C)Nc3nc4ccccc4n32)ccc1O (stereo unspecified),-2.1,-2
